SSB-PriA inh: inhibitors of Klebsiella pneumoniae PriA binding to SSB C-terminal tail, primary screen, biochemical, AlphaScreen | PriA–SSB C-terminal tail interaction (Klebsiella pneumoniae) | AlphaScreen SSBct-PriA binding, biotinylated peptide | inhibition, % at 33 µM | 430,000 tested, 0.6% active; in the data active means inhibition mostly above about 37%, no sharp cut-off; inactive means mostly below about 20%
CCHF vOTU inh: CCHFV vOTU protease inhibitors, primary screen, biochemical, Pep-AMC substrate, fluorescence. Crimean-Congo hemorrhagic fever virus L polyprotein viral ovarian tumor (vOTU) protease …. AID 651958, 2012. 370,000 tested, 0.55% active. inhibition, % at 11.5 µM; in the data active means inhibition above about 30%
Sa RN4220 lethal: growth inhibition of S. aureus RN4220, primary screen, OD600. 16 h. inhibition, % (no concentration beside the values). 330,000 tested, 0.33% active; in the data active means inhibition above about 85%
VHR inh abs: VHR1 phosphatase inhibitors, primary screen, biochemical, absorbance, uHTS. recombinant VHR phosphatase, pNPP absorbance. inhibition, % at 13.3 µM. 290,000 tested, 0.52% active. AID 1654, 2009; in the data active means inhibition above about 50%
Target sequence (P51452 whole entry, looked up): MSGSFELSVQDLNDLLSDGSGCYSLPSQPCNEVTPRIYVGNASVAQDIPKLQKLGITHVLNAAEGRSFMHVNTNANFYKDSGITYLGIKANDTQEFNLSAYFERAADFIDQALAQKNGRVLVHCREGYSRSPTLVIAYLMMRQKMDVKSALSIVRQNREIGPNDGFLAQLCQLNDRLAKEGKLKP
Sa ugtP lethal: growth inhibition of ugtP-null S. aureus, primary screen, RN4220 ugtP deletion, OD600; 16 h; growth inhibition, % (concentration not given with the values); 330,000 tested, 0.54% active; AID 1259309, 2017; in the data active means growth inhibition above about 68%
Numbers stand for hits; 0 = inactive; - = no result shown; ! = a repeat was not active. Only some compounds are listed: those with a hit (about 1.5% of all), similar ones and a draw of the others.

SMILES	SSB-PriA inh	CCHF vOTU inh	Sa RN4220 lethal	VHR inh abs	Sa ugtP lethal
CC(=O)Oc1c(/C=C(\C#N)C(N)=O)[nH]c2ccccc12	0	0	96.4	0	86.6
CCC1CCCCN1CCCNC(=O)c1ccc2c(c1)NC(=O)CS2 (centres undefined)	0	0	0	55.6	0
O=c1cc(O)c2ncccc2[nH]1	129	-	-	-	-
O=C(NC(=S)Nc1ccccc1N1CCCC1)c1ccc([N+](=O)[O-])cc1	69.6	0	0	0	0
S=c1[nH]cc(Oc2ccc(Cl)cc2Cl)c(=S)[nH]1	0	0	0	-	0
CN(C)S(=O)(=O)c1ccc(C(=O)Nc2nnc(-c3cccs3)o2)cc1	0	0	0	0	0
O=c1oc2c3c4c(cc2s1)CCCN4CCC3	52	0	0	0	0
COc1cnc(-c2ccccn2)nc1Oc1ccccc1	64.0	0	0	0	0
COC(=O)C1=CN(c2cccc(C)c2)C=C(C(=O)OC)C1c1cc(OC)c(O)c([N+](=O)[O-])c1	53.1	0	0	0	0
O=C(NCC[C@H](O)c1ccc2c(c1)OCO2)c1ccccc1C(F)(F)F	0	-	-	-	-
O=C(Cc1c(F)cccc1Cl)NCC1CCN(S(=O)(=O)C2CC2)CC1	0	-	-	-	-
COCCCn1c(C)nnc1SCC(=O)Nc1cccc(C)c1	0	0	0	60.0	0
Cc1ccc(N2CCCS2(=O)=O)cc1NC(=O)C(=O)NCCN(C)C	0	-	-	-	-
COc1cccc(C(=O)/C(C#N)=N/Nc2cccc(-c3ccnc(C)n3)c2)c1	-	0	-	0	-
CCc1ccc(NC(=O)Cn2cccc(-c3nc(-c4ccc(Cl)cc4)no3)c2=O)cc1	0	-	-	-	-
Cc1ccc(NS(=O)(=O)c2ccc3[nH]c(=O)sc3c2)cc1	0	0	0	0	99.8
Cc1nc2ccccc2n1C1CC(=O)N(N(C)C)C1=O (centres undefined)	0	0	0	56	0
Cc1ccccc1C(=O)N[C@H](C(=O)N1CCC[C@H]1C(=O)NCCc1ccccc1Cl)C1CCCCC1	-	0	-	-	-
CC(C)c1ccc(NC2CCCN(C(=O)c3ccccc3-c3ncc[nH]3)C2)cc1 (centres undefined)	0	0	0	57	0
CCC(=O)c1ccc(OCC(O)CNCCc2ccc(Cl)cc2)cc1 (centres undefined)	40	0	0	0	0
C#CCSc1nnnn1-c1cccc(Cl)c1	0	0	0	0	0
O=C(CCS(=O)(=O)c1ccc(Cl)cc1)NCCN1C(=O)S/C(=C\c2ccccc2F)C1=O	0	0	0	0	0
CCOC(=O)CSc1nc(-c2ccccn2)ncc1OC	83.1	0	0	0	0
COc1cccc(-c2cc(C(=O)N3CCN(c4cccc(Cl)c4Cl)CC3)n(C)n2)c1	0	-	-	-	-
O=C(Nc1ccccc1)c1sccc1Oc1ccc([N+](=O)[O-])cc1F	43.9	0	0	0	0
SMILES	SSB-PriA inh	CCHF vOTU inh	Sa RN4220 lethal	VHR inh abs	Sa ugtP lethal
OC(Cn1c2ccccc2c2ccccc21)C[n+]1cccc2ccccc21 (centres undefined)	0	0	0	57	0
COc1ccc(CC(=O)Nc2cc(C)nn2-c2nc3c(cnn3-c3cccc(C)c3C)c(=O)[nH]2)cc1	60	-	-	-	-
CCOc1ccccc1N(C)C(=O)c1cn(C)c(=O)c2ccccc12	0	0	0	50.7	0
COC(=O)c1sc(C(C)(C)C)cc1CS(=O)(=O)c1ccc(Cl)cc1	0	0	0	0	0
COc1ccccc1OCC(=O)NN=CC=Cc1ccc([N+](=O)[O-])o1	-	-	101	-	100
O=S(=O)(NCc1ccsc1)c1ccccc1	0	-	-	-	-
CC(C)(C)c1ccc(C(=O)NCc2n[nH]c(=S)n2-c2ccc(Cl)c(Cl)c2)cc1	0	-	-	-	-
COC(=O)c1ccccc1C(=O)Nc1c(C(=O)Nc2ccc(C)c(C)c2)oc2ccccc12	0	-	-	-	-
O=C(NCc1cccs1)c1cn[nH]n1	0	-	-	-	-
COc1ccc(-c2noc(-c3ccccc3F)n2)cc1	104.2	0	0	0	0
CCOc1ccc2ccccc2c1C=NNC(=O)CNC(=O)Cc1ccccc1	0	-	0	-	0
CCOc1ccc(S(=O)(=O)NCC(O)c2ccc3c(c2)CCO3)cc1F (centres undefined)	0	-	-	-	-
CCCOc1ccc(C(=O)NNC(=S)NC(=O)c2ccco2)cc1	0	0	87	0	90
O=C(NNC(=O)c1ccc(NC(=O)c2ccccc2)cc1)c1ccc(F)cc1	0	0	0	0	0
CC1Cc2ccccc2N1C(=O)COc1cccc(Oc2ccccc2)c1 (centres undefined)	0	-	-	-	-
Cc1ccc2oc(C(=O)N(Cc3ccc(N(C)C)cc3)C3CCS(=O)(=O)C3)c(C)c2c1 (centres undefined)	43	0	0	0	0
CCOc1ccc2nc3cc(NCc4ccc(OC)cc4)ccc3c(N)c2c1	0	-	101	0	100
O=C(NCCN1CCN(c2ccccc2)CC1)C(=O)Nc1cccc(C(F)(F)F)c1	0	-	-	-	-
O=C(N/N=C/c1cccs1)c1cc(-c2ccc3ccccc3c2)n[nH]1	-	0	-	0	-
CCCN1CCN(CCCNC(=O)c2cc3c(=O)oc4ccc(C)cc4c3s2)CC1	0	0	0	50.2	0
O=[N+]([O-])c1cccc(CSc2ncc(CO)n2Cc2ccccc2)c1	0	-	-	-	-
Cc1ccc(NC(=O)C2CCCC2)c(Br)c1	0	0	0	-	0
Cc1cc(-c2nnc(NC(=O)C3COc4ccccc4O3)o2)n(C)n1 (centres undefined)	44	-	-	-	-
CCCCCCC/C=N/Nc1nnc(Cc2ccccc2)c(=O)[nH]1	-	0	-	53.0	-
COC(C)(CNC(=O)c1cccc(Br)c1)c1cccc(Cl)c1 (centres undefined)	0	-	-	-	-
SMILES	SSB-PriA inh	CCHF vOTU inh	Sa RN4220 lethal	VHR inh abs	Sa ugtP lethal
COC(=O)c1sc(C(C)(C)C)cc1CSc1ccccc1	0	0	0	0	84
NC(=O)CSc1nnc2ccc(-c3ccc(Br)cc3)nn12	0	-	-	-	-
CCC(=O)NC(=S)NNC(=O)c1ccc(OC)cc1	0	0	0	0	0
O=c1cc(-c2ccccc2Cl)oc2c([N+](=O)[O-])c(O)cc(O)c12	0	0	87	0	91
CCN1C=CC=C/C1=C(/C#N)c1nc(-c2ccccc2)cs1	108.3	-	-	-	-
CCCOc1ccc2oc(=O)c3c(c2c1)CCCN3C(=O)CN1CCc2ccccc2C1	0	0	0	0	85.8
CNc1sc(C(=O)c2cccs2)c(N)c1-c1nc2ccccc2s1	53	0	0	0	0
O=C(NCCCn1ccnc1)c1cccc(Br)c1	0	0	0	53	0
CC(C)(C)c1ccc2c(c1)OC(C(=O)NN=Cc1ccc([N+](=O)[O-])o1)CO2 (centres undefined)	-	-	100	-	100
Cc1ccc2c(C)c(C(=O)N(Cc3ccc(N(C)C)cc3)C3CCS(=O)(=O)C3)oc2c1 (centres undefined)	39	0	0	0	0
Cc1ccc(S(=O)(=O)N2CCc3cc(S(=O)(=O)NC4CCCC4)ccc32)c(C)c1	0	-	-	-	-
Cc1nn(C)c(C)c1S(=O)(=O)N(CC(=O)NCCCN1CCC(C)CC1)c1ccc(C(C)C)cc1	0	0	0	56	0
CC(C)(C)c1ccc(C(=O)CC(=O)c2cc(Cl)ccc2O)cc1	0	0	100.1	0	98.4
O=C(c1cnc2ccccc2n1)N1CCC2(CC1)OCCS2	0	-	-	-	-
